Values joined by “and” are separate entries in the source; they are usually repeats but may differ in a detail not shown here. Identical values can stand only once. Inconclusive results are not listed. A structure can be active in one record and inactive in another. Active and inactive are the calls of the source. The call rests on the fitted dose curve; in most records, active means well fitted curve in the direction sought with a large enough effect; inconclusive means small, poorly fitted or top-dose-only effect, or another doubt; inactive means no such curve, though single readings can be large; an effect the other way counts as inactive or inconclusive.
Key:
CRL-7250 = normal cell line; experiment: Cytotoxic Profiling of Annotated Libraries Using Quantitative High-Throughput Screening (AID 1296008); settings: Five cell lines viability, CellTiter-Glo ATP luminescence, 48-72 h; max response: stronger effect = lower value; further: nearly all actives have a fitted effect of over 60% in size; on max response: on the % scale 0 is the no-effect control and ±100 the full control effect
Outline: (§1)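 Compounds were pin-transferred onto cells and incubated 48 or 72 hr at 37 degree Celsius, 95% humidity. CellTiter-Glo was added, plates sat 10 min at room temperature, then ATP-coupled luminescence was imaged as the viability read-out.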

HEK293 = experiment: as above; settings: Five cell lines viability, CellTiter-Glo ATP luminescence, 48-72 h; max response: stronger effect = lower value
Outline: as §1

MCC-26 = experiment: qHTS assay to identify novel small-molecules to repurpose for Merkel cell carcinoma treatment (AID 1296009); settings: MCC and control cell lines, CellTiter-Glo viability, 72 h; series mostly up to 46 µM; further: nearly all actives have a fitted effect of over 60% in size
Outline: (§2)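 Viability readout: ATP luminescence (CellTiter-Glo) after 72 hr drug exposure at 37 degree celsius. Dose-response format was 8 points for NPC and 11 points for MIPE; data normalized to in-plate controls.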

MKL-1 = experiment: as above; settings: MCC and control cell lines, CellTiter-Glo viability, 72 h; series mostly up to 46 µM
Outline: as §2

MKL-2 = experiment: as above; settings: MCC and control cell lines, CellTiter-Glo viability, 72 h; series mostly up to 46 µM
Outline: as §2

UISO = experiment: as above; settings: MCC and control cell lines, CellTiter-Glo viability, 72 h; series mostly up to 46 µM
Outline: as §2

TAB165 = experiment: qHTS profiling for inhibitors of Plasmodium falciparum proliferation (AID 504749); further: nearly all actives have a fitted effect of over 60% in size; settings: P. falciparum in erythrocytes, SYBR Green DNA, 72 h; series mostly up to 28.7 µM
Outline: (§3)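 Quantitative HTS: compounds pinned into medium, infected erythrocytes added (0.3% parasitemia, 2.5% hematocrit), 72 h culture at 37 C under 5% CO2. Saponin/Triton lysis with SYBR Green I, overnight RT, then fluorescence read.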

W2 = experiment: as above; settings: P. falciparum in erythrocytes, SYBR Green DNA, 72 h; series mostly up to 28.7 µM
Outline: as §3

MCC-13 = experiment: qHTS assay to identify novel small-molecules to repurpose for Merkel cell carcinoma treatment (AID 1296009); settings: MCC and control cell lines, CellTiter-Glo viability, 72 h; series mostly up to 46 µM; further: nearly all actives have a fitted effect of over 60% in size
Outline: as §2

WaGa = experiment: as above; settings: MCC and control cell lines, CellTiter-Glo viability, 72 h; series mostly up to 46 µM
Outline: as §2

C33A = experiment: Primary qHTS to identify gynecologic anti-cancer compounds using libraries of approved drugs and bioactive compounds (AID 1345084); settings: Gynecologic cancer cell panel viability, ATPlite luminescence, 48 h; series mostly up to 57.5 µM; further: nearly all actives have a fitted effect of over 55% in size
Outline: (§4)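 Cells, 1,000 per well, plated 16 h, then exposed 48 h at 37 C to compounds. Viability by ATPlite luminescence after 15 min at room temperature.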

CAOV3 = experiment: as above; settings: Gynecologic cancer cell panel viability, ATPlite luminescence, 48 h; series mostly up to 57.5 µM
Outline: as §4

CASKI = experiment: as above; settings: Gynecologic cancer cell panel viability, ATPlite luminescence, 48 h; series mostly up to 57.5 µM
Outline: as §4

Es-2 = experiment: as above; settings: Gynecologic cancer cell panel viability, ATPlite luminescence, 48 h; series mostly up to 57.5 µM
Outline: as §4

HACAT [1] = experiment: qHTS assay to identify novel small-molecules to repurpose for Merkel cell carcinoma treatment (AID 1296009); settings: MCC and control cell lines, CellTiter-Glo viability, 72 h; at 44.8 µM (top of the series) unless noted; further: nearly all actives have a fitted effect of over 60% in size
Outline: as §2

HEK293T = experiment: as above; settings: MCC and control cell lines, CellTiter-Glo viability, 72 h; at 44.8 µM (top of the series) unless noted
Outline: as §2

NIH3T3 [2] = experiment: as above; settings: MCC and control cell lines, CellTiter-Glo viability, 72 h; at 44.8 µM (top of the series) unless noted
Outline: as §2

HaCat [3] = experiment: Cytotoxic Profiling of Annotated Libraries Using Quantitative High-Throughput Screening (AID 1296008); settings: Five cell lines viability, CellTiter-Glo ATP luminescence, 48-72 h; max response: stronger effect = lower value; further: nearly all actives have a fitted effect of over 60% in size; on max response: on the % scale 0 is the no-effect control and ±100 the full control effect
Outline: as §1

KB-3-1 = experiment: as above; settings: Five cell lines viability, CellTiter-Glo ATP luminescence, 48-72 h; max response: stronger effect = lower value
Outline: as §1

NIH3T3 [4] = experiment: as above; settings: Five cell lines viability, CellTiter-Glo ATP luminescence, 48-72 h; max response: stronger effect = lower value
Outline: as §1
Potency means the concentration at half of the fitted maximal effect.

COc1cc2nc(N3CCCN(C)CC3)nc(NC3CCN(Cc4ccccc4)CC3)c2cc1OC
active: Potency (CRL-7250) 9.35 µM | Potency (HEK293) 6.62 µM | Potency (MCC-26) 23.5 µM | Potency (MKL-1) 2.96 µM | Potency (MKL-2) 1.32 µM | Potency (UISO) 14.8 µM

C1CCC(C(CC2CCCCN2)C2CCCCC2)CC1 (centres undefined)
16.8 µM (active) and inactive: Potency (UISO)
inactive: Potency (MCC-13)
active: Potency (TAB165) 10 µM | Potency (W2) 1.69 µM | Potency (HEK293) 26.4 µM | Potency (MKL-1) 6.68 µM | Potency (MKL-2) 2.37 µM and 18.7 µM | Potency (WaGa) 21.1 µM | Potency (C33A) 31.6 µM | Potency (CAOV3) 6.31 µM | Potency (CASKI) 20 µM | Potency (Es-2) 28.2 µM

CC(C)(C)C(=O)OCOP(=O)(COCCn1cnc2c(N)ncnc21)OCOC(=O)C(C)(C)C
inactive: Potency (CASKI)
active: Potency (CAOV3) 12.6 µM | Potency (Es-2) 7.08 µM

Nc1ccc(S(=O)(=O)Nc2ccccn2)cc1
inactive: Potency (TAB165) | Potency (W2) | outcome (HACAT [1]) | outcome (HEK293T) | Potency (MCC-13) | Potency (MCC-26) | Potency (MKL-1) | Potency (MKL-2) | outcome (NIH3T3 [2]) | Potency (UISO) | Potency (WaGa) | Potency (C33A) | Potency (CAOV3) | Potency (CASKI) | Potency (Es-2)

COc1ncnc(NS(=O)(=O)c2ccc(N)cc2)c1OC
active: Potency (HEK293) 3.32 µM | Potency (NIH3T3 [4]) 16.6 µM
inactive: Potency (TAB165) | Potency (W2) | outcome (HEK293) | max response (HaCat [3]) -20.7% | outcome (HaCat [3]) | max response (KB-3-1) -15% and 8.7% | max response (NIH3T3 [4]) -17.7% | outcome (HACAT [1]) | outcome (HEK293T) | Potency (MCC-13) | Potency (MCC-26) | Potency (MKL-1) | Potency (MKL-2) | Potency (UISO) | Potency (WaGa) | Potency (C33A) | Potency (CAOV3) | Potency (CASKI) | Potency (Es-2)

OCc1ccc(-c2nn(Cc3ccccc3)c3ccccc23)o1
active: Potency (HEK293) 14.8 µM | Potency (MKL-2) 18.7 µM | Potency (UISO) 11.8 µM
inactive: outcome (KB-3-1) | Potency (MCC-13)

CCCCc1oc2ccc(NS(C)(=O)=O)cc2c1C(=O)c1ccc(OCCCN(CCCC)CCCC)cc1
inactive: Potency (MCC-13)
active: Potency (HEK293) 11.6 µM | Potency (HaCat [3]) 23.7 µM | Potency (KB-3-1) 23.1 µM | Potency (NIH3T3 [4]) 9.44 µM | Potency (MKL-2) 13.2 µM and 4.73 µM

COc1ccc2cc3[n+](cc2c1OC)CCc1cc2c(cc1-3)OCO2
inactive: max response (NIH3T3 [4]) -15.5% and -8.88% | Potency (MCC-13) | Potency (MCC-26)
active: Potency (TAB165) 0.794 µM | Potency (W2) 0.601 µM | Potency (CRL-7250) 1.06 µM and 4.18 µM | Potency (HEK293) 1.33 µM and 1.05 µM | Potency (KB-3-1) 20.6 µM and 13.2 µM | Potency (MKL-1) 1.88 µM and 2.96 µM | Potency (MKL-2) 841 nM and 1.48 µM | Potency (UISO) 9.44 µM and 14.8 µM | Potency (WaGa) 2.09 µM | Potency (C33A) 8.91 µM | Potency (CASKI) 2.24 µM | Potency (Es-2) 15.8 µM

CCCCOc1ccc(CC(=O)NO)cc1
inactive: max response (CRL-7250) -23.3% | max response (HEK293) -50.4% | max response (KB-3-1) -6.89% | outcome (KB-3-1) | max response (NIH3T3 [4]) -7.85% | Potency (MCC-13) | Potency (MCC-26) | Potency (CAOV3) | Potency (CASKI)
active: Potency (TAB165) 3.16 µM | Potency (W2) 0.572 µM | Potency (NIH3T3 [4]) 23.7 µM | Potency (UISO) 16.8 µM

CO[C@@]12[C@H](COC(N)=O)C3=C(C(=O)C(C)=C(N)C3=O)N1C[C@@H]1N[C@@H]12
active: Potency (CAOV3) 3.55 µM | Potency (CASKI) 8.91 µM | Potency (Es-2) 4.47 µM
inactive: Potency (C33A)

Cc1ccc(S(=O)(=O)N[C@@H](Cc2ccccc2)C(=O)CCl)cc1
inactive: max response (CRL-7250) -1.25% | outcome (HaCat [3]) | max response (KB-3-1) 6.1% | outcome (NIH3T3 [4]) | outcome (HACAT [1]) | Potency (MCC-13) | Potency (MCC-26) | outcome (NIH3T3 [2])

Cc1ncc([N+](=O)[O-])n1CCO
inactive: Potency (TAB165) | Potency (W2) | Potency (C33A) | Potency (CAOV3) | Potency (CASKI) | Potency (Es-2)
